PubChem BioAssay AID1917 (Vanderbilt High Throughput Screening Facility, 2009)
The whole screen tested about 3,000 compounds, of which about 1,600 (53%) were called active. Not shown: some 10% with an inconclusive outcome.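 The calls were made as follows: active = Flux at 10 µM at least 3 SD below or above vehicle control mean in one or both replicates; inconclusive = no clear call, values can overlap the other calls; inactive = the rest.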 The set was probably picked from earlier hits. These entries were drawn from the full list.

Target: ATP-sensitive inward rectifier potassium channel 1 (Homo sapiens) (UniProt P48048)
Sequence (P48048 whole entry, looked up): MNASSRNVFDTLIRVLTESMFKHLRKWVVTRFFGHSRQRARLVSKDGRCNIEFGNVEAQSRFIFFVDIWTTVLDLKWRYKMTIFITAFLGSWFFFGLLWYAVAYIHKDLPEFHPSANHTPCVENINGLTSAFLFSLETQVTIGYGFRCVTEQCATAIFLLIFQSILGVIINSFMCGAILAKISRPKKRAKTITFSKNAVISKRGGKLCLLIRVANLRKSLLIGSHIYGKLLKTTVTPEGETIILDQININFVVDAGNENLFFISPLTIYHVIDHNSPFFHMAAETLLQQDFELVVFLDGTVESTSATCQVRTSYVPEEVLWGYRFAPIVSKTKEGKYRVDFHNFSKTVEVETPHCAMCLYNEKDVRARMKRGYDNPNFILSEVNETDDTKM
Assay: ROMK channel modulator hit retest, confirmation, cell-based, thallium flux, duplicate, resupplied hits (AID 1917)
Conditions: fluorescence ratio, at 10 µM, active compounds read low

| SMILES | normalized thallium flux (F/F0 slope) |
| --- | --- |
| N=c1n(CCc2ccccc2)c2ccccc2n1Cc1ccccc1F | 0.0479 (active) |
| O=C1COc2ccc(NC(=O)N3CCN(c4ccc(F)cc4)CC3)cc2N1 | 0.0765 (inactive) |
| COc1ccc(-c2[nH]ncc2CN(C)Cc2c(C)n[nH]c2C)c(OC)c1 | 0.0773 (inactive) |
| CCn1c(/C=C/Nc2ccccc2)[n+](CC)c2ccc(C(=O)OCC(F)(F)F)cc21 | 0.0522 (active) |
| CCSc1sc(CC)cc1C=O | 0.106 (active) |
| Nc1ccccc1SC(C[N+](=O)[O-])c1ccccc1 (configuration not stated) | 0.0367 (active) |
| CCOc1ccccc1C1C(C(=O)OC)=CN(C)C=C1C(=O)OC | 0.0653 (active) |
| Fc1ccc2[nH]c3c(N4CCSCC4)ncnc3c2c1 | 0.0617 (active) |
| CCCN(CCC)CC(O)COc1ccccc1C(=O)Nc1ccccc1 (configuration not stated) | 0.055 (active) |
| Cc1cc(/C=N/NC(N)=O)c(C)n1C1CCCCC1 | 0.0777 (inactive) |
| N#C/C(=C/c1cccc([N+](=O)[O-])c1)c1nnc2n1CCCCC2 | 0.0362 (active) |
| O=C(CN1CCOCC1)N/N=C/c1ccc(-c2ccc(Br)cc2)o1 | 0.0674 (active) |
| Cc1cc(/C=C2/C(=N)N3C(=NC2=O)SN=C3S(C)(=O)=O)c(C)n1-c1ccccc1 | 0.0746 (inactive) |
| COc1ccccc1-n1c(C)nc2cc(C(=O)NCc3ccc4c(c3)OCO4)ccc21 | 0.0924 (inactive) |
| Cc1cccc2cc(CN(Cc3nnnn3Cc3ccccc3)C3CCCC3)c(=O)[nH]c12 | 0.055 (active) |
| O=C(CN1C(=O)NC(Cc2ccccc2)(Cc2ccccc2)C1=O)NCC1CCCCC1 | 0.056 (active) |
| c1ccc2c(c1)CSc1sccc1C2=C1CCNCC1 | 0.0498 (active) |
| CCC(c1nnnn1C1CCCC1)N(Cc1cccs1)Cc1cc2cccc(C)c2[nH]c1=O (configuration not stated) | 0.0635 (active) |
| CCOc1ccc2nc(N3CCCN(C(=O)Nc4ccccc4C)CC3)c(C#N)cc2c1 | 0.0592 (active) |
| Cc1ccc(C(=O)C[n+]2cc(-c3ccccc3)n3c2CCCCC3)cc1 | 0.0564 (active) |
| CC(=O)Nc1cccc(OCC(=O)/C=C2\N(C)c3ccccc3C2(C)C)c1 | 0.0622 (active) |
| Cc1cc(Br)ccc1NC(=O)c1cnc(N2CCN(c3ccccn3)CC2)c2ccccc12 | 0.0609 (active) |
| NC(=O)c1ccccc1N(Cc1ccccc1)S(=O)(=O)c1ccccc1 | 0.0757 (inactive) |

| SMILES | normalized thallium flux (F/F0 slope) |
| --- | --- |
| CC1=CC2=NC(=O)/C(=C/c3coc4ccccc4c3=O)C(=N)N2O1 | 0.0388 (active) |
| O=C(CN1CCCCCC1)NCCN1C(=O)S/C(=C\c2ccccc2Cl)C1=O | 0.0525 (active) |
| CSc1nc2nc3c(c(=O)n2[nH]1)CCC3 | 0.0761 (inactive) |
| N#Cc1c(N)n(CCOC(=O)c2ccc(Cl)cc2)c2nc3ccccc3nc12 | 0.0672 (active) |
| CCCCc1nc(NCCN)c(C#N)c2c1CSC(C)(C)C2 | 0.0552 (active) |
| O=C(Cc1ccccc1Cl)N1CCN(c2ccccn2)CC1 | 0.0716 (inactive) |
| CCOc1ccc2nc(Cl)c(C3CC(c4ccccc4)=NN3C(=O)c3cccs3)cc2c1 (configuration not stated) | 0.084 (inactive) |
| Cc1ccccc1CCN(CC(=O)NC1CCCCC1)C(=O)c1csnn1 | 0.0568 (active) |
| C=CCOc1cccc(CNn2cn[nH]c2=S)c1 | 0.0819 (inactive) |
| CCCOc1ccc(C(=O)C(CCC(CNCC)C(=O)c2ccc(OCCC)cc2)CNCC)cc1 (configuration not stated) | 0.0393 (active) |
| Clc1ccc(-n2nnnc2-c2cnc(-c3ccccn3)nc2-c2cccs2)cc1 | 0.0713 (inactive) |
| COc1ccc(C(=O)OCC(=O)c2ccc(C)c(S(=O)(=O)N3CCOCC3)c2)cc1OC | 0.0776 (inactive) |
| COc1ccc(Cc2nc(-c3ccccn3)no2)cc1OC | 0.0708 (inactive) |
| N#C/C(=C\c1ccccc1C(F)(F)F)C(=O)Nc1ccccc1F | 0.0489 (active) |
| CCOC(=O)N/N=C1\CC(C)S(=O)(=O)c2ccc(Cl)cc21 (configuration not stated) | 0.0738 (inactive) |
| Cc1cccn2c(=O)c3cc(C(=O)N4COCC4(C)C)n(C)c3nc12 | 0.0444 (active) |
| CCN1C(=O)/C(=C2/Sc3ccccc3N2CCCS(=O)(=O)O)SC1=S | 0.0827 (inactive) |
| COc1ccc2[nH]c(=O)c(CNc3ccc(C)c(C)c3)cc2c1 | 0.0713 (inactive) |
| Cc1cc2cc(CN(Cc3cccs3)Cc3nnnn3CC3CCCO3)c(=O)[nH]c2cc1C (configuration not stated) | 0.0575 (active) |
| O=[N+]([O-])c1cc(Cl)cc(/C=N/NC(=S)Nc2cc(S(=O)(=O)N3CCOCC3)ccc2Cl)c1O | 0.0856 (inactive) |
| Cc1cc(C(C)(C)C)oc1C(=O)N(CC(=O)NC1CCCC1)Cc1ccc(Cl)cc1 | 0.0748 (inactive) |
| O=[N+]([O-])c1ccc(N=Cc2c(O)ccc3ccccc23)cc1 | 0.064 (active) |
| O=C(/C=C/c1ccc(Cl)cc1Cl)c1cccnc1 | 0.0511 (active) |

| SMILES | normalized thallium flux (F/F0 slope) |
| --- | --- |
| O=C(CCN1CCc2ccccc2C(O)(c2ccccc2)C1)c1ccc2c(c1)OCCO2 (configuration not stated) | 0.0602 (active) |
| COC(=O)Cn1cc(/C=C/[N+](=O)[O-])c2ccccc21 | 0.0436 (active) |
| COc1cc2c(cc1OC)C(/C=C/c1ccco1)=NCC2 | 0.0485 (active) |
| CN(NC(=O)c1ccccc1F)c1nc(C(F)(F)F)nc2ccccc12 | 0.0894 (inactive) |
| O=C(Cn1nc(CNc2ccc(Cl)cc2)[n+]2c1CCCCC2)c1ccc(Cl)cc1 | 0.0549 (active) |
| C#CCOCCOCCOCCNc1nc(N2CCN(C(=O)[C@H](CCC(=O)O)n3cc(C(N)CO)nn3)CC2)nc(N2CCN(C(=O)[C@H](CCCCN)n3cc(C(N)[C@H](C)CC)nn3)CC2)n1 (some centres not stated) | 0.0789 (inactive) |
| Cc1cccc(Oc2c([N+](=O)[O-])c(=O)n(C)c3ccccc23)c1 | 0.063 (active) |
| CN(C)c1ccc(C=C2C(=O)OC3(CCCC3)OC2=O)cc1 | 0.0453 (active) |
| CC(C)(C)CC(C)(C)NCC(O)COCCOc1ccc(Br)cc1 (configuration not stated) | 0.0489 (active) |
| CSc1cccc(NC(=S)N(Cc2ccccc2)Cc2ccccn2)c1 | 0.0791 (inactive) |
| O=C(Nc1cccc(C(F)(F)F)c1)c1ccc(N2CCNCC2)c([N+](=O)[O-])c1 | 0.0632 (active) |
| N#C/C(=C\C1=C(N2CCOCC2)C(=C\c2ccccc2)/CC1)C(=O)Nc1ccccc1F | 0.0509 (active) |
| CN(C)/C=C(/C(=O)c1ccc(Cl)c(Cl)c1)c1nnnn1-c1ccccc1 | 0.0735 (inactive) |
| COc1ccc(N=Cc2c(O)[nH]c3ccccc23)cc1OC | 0.0799 (inactive) |
| Cc1ccc(CNC(=O)CC2Sc3ccccc3NC2=O)cc1 (configuration not stated) | 0.086 (inactive) |
| Cc1ccc(N2C(=O)C3CC3C2=O)cc1 (configuration not stated) | 0.0794 (inactive) |
| O=C1C(=O)N(c2ccccc2)c2ccccc21 | 0.0906 (inactive) |
| O=C(NCCc1ccc2c(c1)OCCO2)c1cc2ccccc2o1 | 0.0628 (active) |
| CNc1nccc(-c2ccc(Cl)cc2)c1C#N | 0.0744 (inactive) |
| CC(C)(c1ccccc1)c1ccc(OCCN)cc1 | 0.0605 (active) |
| CCCS(=O)(=O)N1CCC(C(=O)NCCCN(C)Cc2ccccc2)CC1 | 0.0759 (inactive) |
| CC1(C)CCSC(/C=C/c2ccccc2)=N1 | 0.0442 (active) |
| Cc1ccc(C)c(NC(=O)CSc2nc3c(oc4ccccc43)c(=O)n2-c2ccccc2)c1 | 0.077 (inactive) |

| SMILES | normalized thallium flux (F/F0 slope) |
| --- | --- |
| CCOC(=O)c1c(NC(=O)CCl)sc(C(=O)N(CC)CC)c1C | 0.0722 (inactive) |
| COc1ccccc1-n1c(=S)[nH]c2c(sc(=S)n2-c2ccc(C)cc2C)c1=O | 0.0774 (inactive) |
| Cc1cc(NC(=O)/C=C/C(=O)N(c2ccccc2C)C(C(=O)NC2CCCC2)c2ccc(F)cc2)no1 (configuration not stated) | 0.0543 (active) |
| CC1=C(C(=O)OCc2ccccc2)C(c2ccco2)n2ncnc2N1 (configuration not stated) | 0.0737 (inactive) |
| O=C(CN1C(=O)NC2(CCCCC2)C1=O)NCCC1=CCCCC1 | 0.0839 (inactive) |
| O=C(CCl)N(Cc1cccc([N+](=O)[O-])c1)c1cccc(Cl)c1 | 0.0469 (active) |
| O=C(Cc1ccc(Br)cc1)N1CCN(c2ccccn2)CC1 | 0.0628 (active) |
| O=C(Nc1ccccc1-c1ccccc1)c1cccs1 | 0.0658 (active) |
| COc1ccc(Br)cc1C(=O)Nc1cccc(C)c1C | 0.0855 (inactive) |
| CC(C)CN(CC(C)C)CC(O)CN(c1ccccc1)S(=O)(=O)c1ccccc1[N+](=O)[O-] (configuration not stated) | 0.0763 (inactive) |
| COc1ccc([N+](=O)[O-])cc1N(CC(O)CN(CC(C)C)CC(C)C)S(=O)(=O)c1ccc(C)cc1 (configuration not stated) | 0.0621 (active) |
| O=C(/C=C/c1ccc(Cl)c([N+](=O)[O-])c1)c1ccc(O)cc1 | 0.0498 (active) |
| Cc1ccc2c(=O)oc(N(C)C)nc2c1 | 0.0826 (inactive) |
| N=c1c2c(-c3ccccc3)c(-c3ccccc3)n(Cc3ccccc3)c2ncn1CCCO | 0.0532 (active) |
| COc1ccc(Nc2cc(C)nc(-n3nc(C)cc3C)n2)cc1 | 0.0854 (inactive) |
| CC(C(=O)NC1CCCC1)N(c1ccc(Oc2ccccc2)cc1)S(C)(=O)=O (configuration not stated) | 0.061 (active) |
| O=C1c2cccc3c([N+](=O)[O-])ccc(c23)C(=O)N1CC1CCCO1 (configuration not stated) | 0.0565 (active) |
| Cn1c(SCC(=O)N2CCCc3ccccc32)nc2ccccc2c1=O | 0.0629 (active) |
| CC(NCc1ccccc1OC1CCCC1)c1ccccc1 (configuration not stated) | 0.0563 (active) |
| CCOC(=O)Cc1csc(NC(=O)CSc2ccc(Br)cc2)n1 | 0.0659 (active) |
| C=CCn1cnc2scc(-c3ccccc3)c2c1=O | 0.049 (active) |
| CN1CCN(c2ccc(S(=O)(=O)N3CCCCC3)cc2NC(=O)Cc2ccccc2F)CC1 | 0.0614 (active) |
| COc1ccc(C(CCNCc2ccccc2F)c2ccc(F)cc2)cc1 (configuration not stated) | 0.0609 (active) |
